Our source for the growth inhibition values is PubChem BioAssay (NCI).

This is part of a sample that, as a whole, favours compounds with a hit. Of some 79,000 tested, about 15% had one in any assay. Unmarked numbers belong to inactive results. Active and inactive are the calls of the source. Cut-off read from the data, not from the text of the source: active = growth inhibition above about 70%; inactive = the rest.

This test can be described thus: NCI Yeast Anticancer Drug Screen. Data for the mgt1 strain (AID 153). Particulars: S. cerevisiae mgt1 mutant growth inhibition, stronger effect = higher value. The method, then: Growth inhibition of yeast strains with defined genetic alterations is measured as a screen for potential anti-cancer activity. Selected strains with alterations in DNA damage repair or cell cycle control were exposed to compounds and growth inhibition was measured relative to vehicle treated controls. The strain used in this assay is mgt1

Turning to `COc1cc2c(cc1O)[C@H](C)C(c1ccccc1OC)O2` (stereo not given in full), the growth inhibition is, setting by setting: (at 1.2 µM) 1%; (at 3.7 µM) 5%; (at 11.0 µM) -4%; (at 33.0 µM) 33%; (at 100.0 µM) 97% (active).
Turning to `O=C1CSC(c2ccccc2)N1c1ccc(-c2ccc(-n3c(-c4ccccc4)nc4ccccc4c3=O)cc2)cc1` (stereo not given), the growth inhibition is 0% (at 1.2 µM); 1% (at 3.7 µM); 0% (at 11.0 µM); 22% (at 33.0 µM); 64% (at 100.0 µM).
Take `CCN(CC)C(=S)N/N=C(\C)c1ccccc1O`: the growth inhibition (at 1.2 µM) is 9%; the growth inhibition (at 3.7 µM) is 16%; the growth inhibition (at 11.0 µM) was 71% (active); the growth inhibition (at 33.0 µM) is 98% (active); the growth inhibition (at 100.0 µM) was 99% (active).
In the same order, the values of `CC1CN(/N=C\c2ccc([N+](=O)[O-])o2)C(=O)O1` (stereo not given) are -1%, -1%, -1%, -1% and 9%.
On to `O=C1C=CC(=Nc2cccc3c2-c2ccccc2C3=O)O1`, for which the growth inhibition is, setting by setting: (at 1.2 µM) 1%; (at 3.7 µM) 17%; (at 11.0 µM) 71% (active); (at 33.0 µM) 99% (active); (at 100.0 µM) 99% (active).
On to `COC(=O)C(=O)c1c(-c2ccc(Cl)c(Cl)c2)[nH]c2[nH]n(-c3ccccc3)c(=O)c2c1=O`, for which the growth inhibition runs as follows: (at 1.2 µM) -2%; (at 3.7 µM) -2%; (at 11.0 µM) 44%; (at 33.0 µM) 68%; (at 100.0 µM) 68%.
For the compound `O=C1C(=O)N(c2ccccc2)[C@@]2(c3ccccc3)C(=Nc3ccccc3)OC(c3ccccc3)=C12`, the growth inhibition by setting is: (at 1.2 µM) -3%; (at 3.7 µM) -1%; (at 11.0 µM) 80% (active); (at 33.0 µM) 94% (active); (at 100.0 µM) 97% (active).
With `CC12CCC(CC(=O)/C1=C(/Br)I)C2(C)C` (stereo not given), the growth inhibition by setting is: (at 1.2 µM) -1%; (at 3.7 µM) -2%; (at 11.0 µM) 6%; (at 33.0 µM) -13%; (at 100.0 µM) 0%.
